Assay results as given in PubChem BioAssay (NCATS).
Results filed as inconclusive are left out. The source made the active and inactive calls. Unless noted, the call rests on the fitted dose curve; in most records, active means well fitted curve in the direction sought with a large enough effect; inconclusive means small, poorly fitted or top-dose-only effect, or another doubt; inactive means no such curve, though single readings can be large; an effect the other way counts as inactive or inconclusive.

Columns and labels:
[1] = target: Lysosomal acid glucosylceramidase (Homo sapiens) (UniProt P04062); test: Glucocerebrosidase-p2 (AID 348; in the data active means potency below about 10 µM; further: potency means the concentration at half of the fitted maximal effect); details: purified GBA, blue fluorogenic substrate, 40 min
Sequence of Lysosomal acid glucosylceramidase (Homo sapiens) (P04062 whole entry, looked up): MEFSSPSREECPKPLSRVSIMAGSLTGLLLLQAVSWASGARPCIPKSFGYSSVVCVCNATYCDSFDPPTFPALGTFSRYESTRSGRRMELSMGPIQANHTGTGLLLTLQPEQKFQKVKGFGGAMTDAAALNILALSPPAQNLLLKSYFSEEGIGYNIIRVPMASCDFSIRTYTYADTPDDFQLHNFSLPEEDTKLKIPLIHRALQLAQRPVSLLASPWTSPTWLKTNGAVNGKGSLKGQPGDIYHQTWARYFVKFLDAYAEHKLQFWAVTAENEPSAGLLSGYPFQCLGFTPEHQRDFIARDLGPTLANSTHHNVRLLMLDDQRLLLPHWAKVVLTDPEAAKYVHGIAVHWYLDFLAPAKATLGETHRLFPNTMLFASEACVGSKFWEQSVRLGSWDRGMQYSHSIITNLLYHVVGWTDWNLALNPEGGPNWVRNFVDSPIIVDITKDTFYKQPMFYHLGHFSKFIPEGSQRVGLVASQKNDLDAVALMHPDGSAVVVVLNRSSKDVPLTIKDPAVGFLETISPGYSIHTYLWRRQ
In short: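 Compounds titrated from 0.6 nM upwards against 0.2 nM enzyme in pH 5.9 citric acid/KH2PO4, taurocholate, tween-20; blue fluorogenic substrate 80 uM, 40 min room temperature, stopped and read Ex 365/Em 440 for AC50.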

[2] = AP1 Signaling Pathway (AID 357; active means well fitted curve in either direction with a large enough effect, not every such curve was filed as active;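 further: ME-180 reporter cells stimulated with EGF at its EC50 level; on the % scale 0 is the no-effect control and ±100 the full control effect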); details: ME-180 AP-1-bla reporter, EGF-induced, beta-lactamase ratio, 5 h; at 7.69 µM (top of the series) unless noted
In short: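 Cells are seeded overnight, exposed to compound titrations and an EC50 level of EGF for 5 hours at 37 °C, then loaded with CCF4 dye for 2.5 hours. Beta-lactamase activity under the AP-1 element is read as a blue/green ratio.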

[3] = target: Cytochrome P450 1A2 (Homo sapiens) (UniProt P05177); test: p450-cyp1a2 (AID 410; calls by dose curve; further: potency means the concentration at half of the fitted maximal effect); details: recombinant CYP1A2, luciferin-ME demethylation, luminescence; series mostly up to 57 µM
Sequence of Cytochrome P450 1A2 (Homo sapiens) (P05177 whole entry, looked up): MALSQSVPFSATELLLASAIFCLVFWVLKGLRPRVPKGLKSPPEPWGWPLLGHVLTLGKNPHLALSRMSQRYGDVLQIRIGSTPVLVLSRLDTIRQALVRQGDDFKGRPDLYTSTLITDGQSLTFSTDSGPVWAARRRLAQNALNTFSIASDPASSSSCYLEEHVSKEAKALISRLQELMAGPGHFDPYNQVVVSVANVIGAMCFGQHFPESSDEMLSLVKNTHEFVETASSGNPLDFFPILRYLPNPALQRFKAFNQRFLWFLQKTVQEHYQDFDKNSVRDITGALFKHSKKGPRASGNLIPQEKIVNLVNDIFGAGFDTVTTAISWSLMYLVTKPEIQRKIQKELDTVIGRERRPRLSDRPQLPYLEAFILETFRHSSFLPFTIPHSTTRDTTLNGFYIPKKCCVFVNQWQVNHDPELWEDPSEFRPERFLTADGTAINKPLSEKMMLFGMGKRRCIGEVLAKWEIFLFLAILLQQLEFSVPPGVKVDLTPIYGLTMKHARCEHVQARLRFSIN
In short: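 Human CYP1A2 (20nM) demethylated Luciferin-ME at its Km (100uM) in 100mM KPO4. After 10 min compound preincubation, NADPH regeneration ran the reaction 60 min at room temperature. Luciferin was read by luminescence, normalized to 57 uM furafylline.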

[4] = NFAT Signaling Pathway (AID 444; active means well fitted curve in either direction with a large enough effect, not every such curve was filed as active;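 further: carbachol stimulus at about its EC50 of 1 µM final; on the % scale 0 is the no-effect control and ±100 the full control effect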); details: Jurkat NFAT-bla M1, carbachol, beta-lactamase ratio, 5 h; at 7.69 µM (top of the series) unless noted
In short: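 Jurkat cells with NFAT-driven β-lactamase reporter and co-expressed M1 receptor, stimulated with carbachol (final 1 uM, ~EC50), compound titration, 5 h at 37 °C. CCF4 loaded 1 h at RT; 460/530 nm ratio gave %activity and AC50.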

[5] = Stat Signaling Pathway (AID 446; active means well fitted curve in either direction with a large enough effect, not every such curve was filed as active;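 further: ME-180 cervical cancer cells given 40 pM IL-6 alongside compound; SIE-controlled beta-lactamase reporter measured as 460/530 nm FRET emission ratio; on the % scale 0 is the no-effect control and ±100 the full control effect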); details: ME-180 SIE beta-lactamase reporter, IL-6 stimulated, 5 h; at 7.69 µM (top of the series) unless noted
In short: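 ME-180 SIE-bla cells; overnight plating; cpd + IL-6 40 pM, 5 h, 37 C; LiveBLAzer 2.5 h RT; 460/530 nm emission ratio. Normalized to 300 pM IL-6 and 125 nM JAK inhibitor controls.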

[6] = target: Glucocorticoid receptor (Homo sapiens) (UniProt P04150); test: GR-GFP Redistribution (AID 450;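 active means compounds whose dose series gives a full or clear partial fitted curve of increased nuclear translocation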; further: potency means the concentration at half of the fitted maximal effect); details: U2OS GR-GFP nuclear translocation, laser cytometry, 2 h
Sequence of Glucocorticoid receptor (Homo sapiens) (P04150 whole entry, looked up, the tested form may be a part): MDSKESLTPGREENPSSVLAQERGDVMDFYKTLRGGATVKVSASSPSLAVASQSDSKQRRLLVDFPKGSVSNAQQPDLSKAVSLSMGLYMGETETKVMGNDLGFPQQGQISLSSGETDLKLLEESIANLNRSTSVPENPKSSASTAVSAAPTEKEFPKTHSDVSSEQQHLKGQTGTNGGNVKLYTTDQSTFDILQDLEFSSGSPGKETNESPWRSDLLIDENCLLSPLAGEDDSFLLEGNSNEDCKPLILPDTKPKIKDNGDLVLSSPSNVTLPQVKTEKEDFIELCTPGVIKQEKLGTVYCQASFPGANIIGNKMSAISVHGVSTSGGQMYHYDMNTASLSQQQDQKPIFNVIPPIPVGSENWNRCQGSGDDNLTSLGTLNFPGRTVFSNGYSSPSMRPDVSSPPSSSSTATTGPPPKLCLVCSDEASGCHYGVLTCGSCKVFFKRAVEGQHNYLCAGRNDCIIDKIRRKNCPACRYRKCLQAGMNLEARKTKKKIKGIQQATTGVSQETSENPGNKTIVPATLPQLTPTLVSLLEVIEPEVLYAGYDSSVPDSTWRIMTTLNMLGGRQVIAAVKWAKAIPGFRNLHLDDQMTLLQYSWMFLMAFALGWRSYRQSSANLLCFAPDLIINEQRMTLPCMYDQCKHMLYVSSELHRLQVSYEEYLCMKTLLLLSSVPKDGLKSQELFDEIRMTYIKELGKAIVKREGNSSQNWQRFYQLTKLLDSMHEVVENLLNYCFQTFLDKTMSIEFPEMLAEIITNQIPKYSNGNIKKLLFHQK

[7] = target: Glucocorticoid receptor (Homo sapiens) (UniProt P04150); test: GR-EFC Redistribution (AID 451; calls by dose curve; further: potency means the concentration at half of the fitted maximal effect); details: CHO-K1 GR-EFC translocation, beta-gal luminescence, 2 h
In short: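 CHO-K1 cells expressing nuclear EA and GR-ED fragments of b-gal; compounds titrated up to 46 uM final, 2 h at 37 C. GR nuclear translocation read as complemented b-gal luminescence after 1 h RT detection.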

[8] = target: Mitogen-activated protein kinase 10 (Mus musculus) (UniProt Q61831); test: JNK3 AlphaScreen Assay (AID 530; active means well fitted curve in either direction with a large enough effect, not every such curve was filed as active;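 further: kinase came from lysate of stimulated human HepG2 cells; signal reports phosphorylation of biotinylated GST-cJun 1-79 at Ser73 with 10 µM ATP; on the % scale 0 is the no-effect control and ±100 the full control effect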); details: JNK3 lysate, c-Jun phosphorylation; series mostly up to 57.1 µM
In short: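 qHTS format: compounds tested as titrations against IL-1beta/TNF-alpha-activated HepG2 lysate JNK3 with biotin-GST-cJun substrate and 10 uM ATP at room temperature. Loss of anti-phospho-cJun AlphaScreen signal indicates inhibition.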

[9] = target: Cytochrome P450 3A4 (Homo sapiens) (UniProt P08684); test: qHTS Assay for Inhibitors and Substrates of Cytochrome P450 3A4 (AID 884); details: recombinant CYP3A4, Luciferin-PPXE luminescence; series mostly up to 57.1 µM; further: potency means the concentration at half of the fitted maximal effect; nearly all actives have a fitted effect of over 50% in size
Sequence of Cytochrome P450 3A4 (Homo sapiens) (P08684 whole entry, looked up): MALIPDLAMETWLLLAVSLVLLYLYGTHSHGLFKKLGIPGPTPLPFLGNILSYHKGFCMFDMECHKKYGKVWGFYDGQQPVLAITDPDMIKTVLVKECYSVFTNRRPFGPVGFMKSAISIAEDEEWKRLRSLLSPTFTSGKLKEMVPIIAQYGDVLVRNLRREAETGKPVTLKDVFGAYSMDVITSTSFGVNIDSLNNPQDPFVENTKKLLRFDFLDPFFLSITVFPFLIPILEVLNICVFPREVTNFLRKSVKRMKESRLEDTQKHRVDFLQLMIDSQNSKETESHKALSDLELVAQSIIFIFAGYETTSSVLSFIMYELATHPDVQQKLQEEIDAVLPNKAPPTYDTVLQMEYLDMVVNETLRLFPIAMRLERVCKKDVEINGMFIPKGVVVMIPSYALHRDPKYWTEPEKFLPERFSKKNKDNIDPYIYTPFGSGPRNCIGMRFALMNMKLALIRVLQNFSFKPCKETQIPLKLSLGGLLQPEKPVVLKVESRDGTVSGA
In short: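 20 nM human CYP3A4 with 25 uM Luciferin-PPXE (at KM) in 200 mM KPO4, preincubated 10 min with compound; NADPH regeneration started a 60 min RT reaction. Luciferin detected by luminescence, normalized to 57 uM ketoconazole as full inhibition.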

[10] = target: Cytochrome P450 3A4 (Homo sapiens) (UniProt P08684); test: qHTS Assay for Activators of Cytochrome P450 3A4 (AID 885); details: recombinant CYP3A4, Luciferin-PPXE luminescence, 60 min; series mostly up to 57.1 µM; further: nearly all actives have a fitted effect of over 65% in size
In short: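 20nM CYP3A4 + 25uM Luciferin-PPXE (=KM), 200mM KPO4; cpd 10 min RT; NADPH regen, 60 min RT; stop w/ detection buffer, 20 min; luminescence. Normalized to 57 uM ketoconazole.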

[11] = qHTS Assay for Lipid Storage Modulators (AID 1519; calls by dose curve); details: Drosophila S3 cells, BODIPY lipid droplet/cell ratio, laser cytometry, cells loaded with oleic acid; for activity change, negative = inhibition: at 57.5 µM (top of the series)
In short: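 Cells seeded at 5,000 per well were treated with compounds over a concentration series and loaded with oleic acid (400 uM, as added). Lipid droplet fluorescence (488 nm excitation, 500-530 nm channel) was read by laser-scanning cytometry and normalized to 20 uM Triacsin C.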

[12] = target: Dual specificity protein kinase CLK4 (Homo sapiens) (UniProt Q9HAZ1); test: qHTS Assay for Inhibitors of CDC-like Kinase 4 (Kinase-Glo Assay) (AID 1770); details: recombinant Clk4, Kinase-Glo ATP depletion luminescence; series mostly up to 66.7 µM; further: on the % scale 0 is the no-effect control and ±100 the full control effect; nearly all actives have a fitted effect of over 65% in size
Sequence of Dual specificity protein kinase CLK4 (Homo sapiens) (Q9HAZ1 whole entry, looked up): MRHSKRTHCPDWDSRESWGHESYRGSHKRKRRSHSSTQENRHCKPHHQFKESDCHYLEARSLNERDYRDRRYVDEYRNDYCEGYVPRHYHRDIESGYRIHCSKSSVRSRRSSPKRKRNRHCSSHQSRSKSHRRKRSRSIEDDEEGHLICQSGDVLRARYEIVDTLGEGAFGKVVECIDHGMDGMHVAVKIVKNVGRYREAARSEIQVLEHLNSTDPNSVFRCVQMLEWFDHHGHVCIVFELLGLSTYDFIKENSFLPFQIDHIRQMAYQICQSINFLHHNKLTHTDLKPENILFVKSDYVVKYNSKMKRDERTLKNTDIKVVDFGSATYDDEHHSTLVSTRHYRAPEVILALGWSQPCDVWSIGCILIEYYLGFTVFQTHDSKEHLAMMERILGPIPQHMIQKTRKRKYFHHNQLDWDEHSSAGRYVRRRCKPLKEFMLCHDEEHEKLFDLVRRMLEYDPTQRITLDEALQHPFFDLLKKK
In short: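 25 nM Clk4 with 100 uM RS repeat peptide and 1 uM ATP (final) in Tris pH7.5, 10 mM MgCl2, 4.5 h at room temperature. Remaining ATP measured by Kinase-Glo luciferase luminescence.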

[13] = target: Dual specificity protein kinase CLK4 (Homo sapiens) (UniProt Q9HAZ1); test: qHTS Assay for Inhibitors of CDC-like Kinase 4 (ADP-Glo Assay) (AID 1771); details: recombinant CLK4, ADP-Glo luminescence; series mostly up to 80 µM; further: on the % scale 0 is the no-effect control and ±100 the full control effect; nearly all actives have a fitted effect of over 70% in size
In short: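 Clk4 (25 nM) was incubated 1 hr at room temperature with 100 uM RS repeat peptide and 1 uM ATP in buffer with 2 mM MgCl2, 0.5 mM EGTA, 2.5 mM DTT. ADP formed was quantified by ADP-Glo luminescence.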

[14] = target: Dual specificity protein kinase CLK4 (Homo sapiens) (UniProt Q9HAZ1); test: qHTS Assay for Inhibitors of CDC-like Kinase 4 (ADP-FP Assay) (AID 1795); details: Transcreener ADP fluorescence polarization; series mostly up to 50 µM;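 further: recombinant human CLK4 phosphorylating RS repeat peptide at 1 µM ATP; on the % scale 0 is the no-effect control and ±100 the full control effect; nearly all actives have a fitted effect of over 60% in size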
In short: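 Recombinant Clk4 (6.25 nM) phosphorylated 100 uM RS repeat peptide with 1 uM ATP in 25 mM Tris pH 7.5, 10 mM MgCl2, 0.5 mM EGTA, 2.5 mM DTT, 0.01% Triton X-100 for 1 h. ADP was detected by Transcreener ADP2 competitive fluorescence polarization after 30 min at room temperature.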

[15] = target: Ubiquitin carboxyl-terminal hydrolase 1 (Homo sapiens) (UniProt O94782); test: Inhibitors of USP1/UAF1: Pilot qHTS (AID 504865); details: purified USP1/UAF1, Ub-rhodamine cleavage fluorescence; series mostly up to 54.9 µM;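 further: rhodamine fluorescence freed from ubiquitin-rhodamine substrate followed over time; top concentration of the series differs between compounds; on the % scale 0 is the no-effect control and ±100 the full control effect; nearly all actives have a fitted effect of over 35% in size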
Sequence of Ubiquitin carboxyl-terminal hydrolase 1 (Homo sapiens) (O94782 whole entry, looked up): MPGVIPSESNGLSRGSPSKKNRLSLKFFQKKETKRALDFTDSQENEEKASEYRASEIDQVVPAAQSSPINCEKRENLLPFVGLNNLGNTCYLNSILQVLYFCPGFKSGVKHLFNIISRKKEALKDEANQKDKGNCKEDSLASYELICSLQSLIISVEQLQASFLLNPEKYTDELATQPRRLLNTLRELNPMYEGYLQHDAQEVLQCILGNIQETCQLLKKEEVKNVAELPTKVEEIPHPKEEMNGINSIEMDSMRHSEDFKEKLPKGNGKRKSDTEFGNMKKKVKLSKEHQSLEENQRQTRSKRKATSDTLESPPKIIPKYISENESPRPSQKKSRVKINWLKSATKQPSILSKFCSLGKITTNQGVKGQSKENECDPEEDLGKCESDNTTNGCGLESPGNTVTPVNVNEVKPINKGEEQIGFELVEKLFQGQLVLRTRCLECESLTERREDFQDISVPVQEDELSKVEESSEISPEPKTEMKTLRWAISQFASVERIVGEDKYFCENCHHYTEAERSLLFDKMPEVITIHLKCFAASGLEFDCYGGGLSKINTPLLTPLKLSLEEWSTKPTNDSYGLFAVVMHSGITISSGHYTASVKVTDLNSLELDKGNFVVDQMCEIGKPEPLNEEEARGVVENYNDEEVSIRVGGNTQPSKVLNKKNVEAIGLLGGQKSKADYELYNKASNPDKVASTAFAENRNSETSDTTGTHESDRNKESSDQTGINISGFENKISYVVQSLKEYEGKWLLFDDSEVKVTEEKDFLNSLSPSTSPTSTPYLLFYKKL
In short: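 USP1/UAF1 complex at 1 nM preincubated 15 min at room temperature with compound, then Ub-Rho substrate added at 150 nM final. Fluorescence (480/540 nm) read kinetically in 50 mM HEPES pH 7.8, 0.5 mM EDTA, 1 mM TCEP, 0.1 mg/ml BSA, 0.01% Tween-20.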

[16] = Primary qHTS for small molecule stabilizers of the endoplasmic reticulum resident proteome: Secreted ER Calcium Modulated Protein (SERCaMP) assay (AID 1508630); details: SH-SY5Y GLuc-SERCaMP (Gaussia luciferase released on ER calcium loss) secretion, thapsigargin, luminescence; series mostly up to 38.4 µM; further: on the % scale 0 is the no-effect control and ±100 the full control effect
In short: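 GLuc-SERCaMP-expressing SH-SY5Y cells, pretreated 16 h with compound, are challenged with thapsigargin to empty ER calcium stores; after 4 h, coelenterazine is added directly to the medium and luminescence is imaged.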

[17] = target: 3',5'-cyclic-AMP phosphodiesterase 4B (Homo sapiens) (UniProt Q07343); test: qHTS Assay for Inhibitors of PDE-IV (AID 607; active means well fitted activation curve with a large enough effect in the main read-out, with a control signal flat, not every such curve was filed as active; further: % of control where 0% means no effect); details: HEK293 ACTOne CNG channel cells, membrane potential fluorescence; series mostly up to 22.9 µM
Sequence of 3',5'-cyclic-AMP phosphodiesterase 4B (Homo sapiens) (Q07343 whole entry, looked up): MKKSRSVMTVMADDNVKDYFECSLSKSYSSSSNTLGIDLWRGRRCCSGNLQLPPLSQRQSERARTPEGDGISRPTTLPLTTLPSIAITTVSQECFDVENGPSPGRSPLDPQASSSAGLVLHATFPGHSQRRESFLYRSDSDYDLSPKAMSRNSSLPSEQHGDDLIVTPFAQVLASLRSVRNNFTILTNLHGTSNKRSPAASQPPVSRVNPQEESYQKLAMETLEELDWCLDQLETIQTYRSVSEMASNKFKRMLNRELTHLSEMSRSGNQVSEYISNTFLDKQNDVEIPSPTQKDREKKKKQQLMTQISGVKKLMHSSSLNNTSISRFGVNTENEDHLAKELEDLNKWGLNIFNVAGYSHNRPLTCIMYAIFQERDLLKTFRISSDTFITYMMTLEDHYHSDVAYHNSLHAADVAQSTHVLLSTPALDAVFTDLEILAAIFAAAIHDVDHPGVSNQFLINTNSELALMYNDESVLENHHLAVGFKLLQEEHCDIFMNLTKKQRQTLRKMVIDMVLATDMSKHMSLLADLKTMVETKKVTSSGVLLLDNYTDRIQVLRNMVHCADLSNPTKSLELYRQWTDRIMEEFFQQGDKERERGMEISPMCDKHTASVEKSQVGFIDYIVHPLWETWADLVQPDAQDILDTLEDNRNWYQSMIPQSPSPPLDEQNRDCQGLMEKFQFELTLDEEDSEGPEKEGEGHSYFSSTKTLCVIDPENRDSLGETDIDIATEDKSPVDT
In short: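 ACTOne HEK293 cells carry a modified cAMP-gated CNG channel and express endogenous PDE4; plated 1000 cells/well, compounds up to 22.9 uM final. Membrane-potential dye fluorescence (ex 535/em 590) was read; parental cells received 10 uM forskolin + 100 uM RO 20-1724.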

[18] = target: Cytochrome P450 2C19 (Homo sapiens) (UniProt P33261); test: qHTS Assay for Inhibitors and Substrates of Cytochrome P450 2C19 (AID 899); details: recombinant CYP2C19, luciferin-H EGE luminescence; series mostly up to 57.1 µM; further: nearly all actives have a fitted effect of over 60% in size; further: potency means the concentration at half of the fitted maximal effect
Sequence of Cytochrome P450 2C19 (Homo sapiens) (P33261 whole entry, looked up): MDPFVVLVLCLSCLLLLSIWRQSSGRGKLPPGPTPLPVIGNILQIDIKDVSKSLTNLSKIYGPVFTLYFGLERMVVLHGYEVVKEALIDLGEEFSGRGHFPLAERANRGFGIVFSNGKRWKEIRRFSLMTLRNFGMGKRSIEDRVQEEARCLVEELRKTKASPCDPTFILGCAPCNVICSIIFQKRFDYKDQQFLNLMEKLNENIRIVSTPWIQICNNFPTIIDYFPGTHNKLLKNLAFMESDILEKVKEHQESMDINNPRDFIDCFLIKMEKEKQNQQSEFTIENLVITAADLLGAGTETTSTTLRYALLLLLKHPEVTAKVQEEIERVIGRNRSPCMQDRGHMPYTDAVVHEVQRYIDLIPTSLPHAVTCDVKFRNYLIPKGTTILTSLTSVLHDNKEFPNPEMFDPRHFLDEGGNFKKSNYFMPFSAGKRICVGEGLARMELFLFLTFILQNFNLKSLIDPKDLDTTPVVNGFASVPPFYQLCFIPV
In short: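 5 nM human CYP2C19 with 10uM Luciferin-H EGE (at KM) in 50mM KPO4, compound preincubated 10 min at 37C, then NADPH regeneration for 60 min at 37C. Luciferin read by luminescence after detection reagent; normalized to 57uM ketoconazole as full inhibition.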

[19] = measured here: cell count channel max response
[20] = measured here: lipid channel max response

COc1ccc(-n2c(=O)c(-c3cccs3)nc3cnc(OC)nc32)cc1
13.8%: max response [11, 20]
12.4%: max response [11, 19]
inactive: Potency [1] > 11.4 µM | activity change, negative = inhibition [2] -22.9% | activity change, negative = inhibition [4] -2.37% | activity, negative = inhibition [5] -2.82% | Potency [6] > 9.22 µM | Potency [7] > 46 µM | outcome [8] | Potency [10] | activity change, negative = inhibition [11] 3.59% | Potency [12] | Potency [13] | Potency [14] | Potency [15] | Potency [16]
active: Potency [3] 5.01 µM | Potency [9] 7.94 µM

CNc1cc(-c2ccccc2CN(C)C)ncn1
7.6%: max response [11, 19]
inactive: Potency [1] > 11.4 µM | activity change, negative = inhibition [2] 6.89% | activity change, negative = inhibition [4] -0.773% | activity, negative = inhibition [5] -3.02% | Potency [6] > 46 µM | Potency [7] > 46 µM | outcome [8] | Potency [17] | activity change, negative = inhibition [11] 2.26% | Potency [12] | Potency [13] | Potency [14] | Potency [15] | Potency [16]
active: Potency [3] 31.6 µM
8.03%: max response [11, 20]

CN1CCN(c2ncc3ncc(=O)n(CCC#N)c3n2)CC1
active: Potency [3] 31.6 µM
10.7%: max response [11, 20]
inactive: Potency [1] > 11.4 µM | activity change, negative = inhibition [2] -10.2% | activity change, negative = inhibition [4] -4.67% | activity, negative = inhibition [5] -3.39% | Potency [6] > 9.22 µM | Potency [7] > 46 µM | outcome [8] | Potency [17] | Potency [18] | activity change, negative = inhibition [11] 6.98% | Potency [12] | Potency [13] | Potency [14] | Potency [15] | Potency [16]
9.3%: max response [11, 19]

Cc1nc2cncnc2n(Cc2ccccc2)c1=O
active: Potency [3] 12.6 µM | Potency [18] 158 nM
8.3%: max response [11, 20]
inactive: Potency [1] > 11.4 µM | activity change, negative = inhibition [2] -13.3% | activity change, negative = inhibition [4] -2.35% | activity, negative = inhibition [5] -15.3% | Potency [6] > 9.22 µM | Potency [7] > 46 µM | outcome [8] | activity change, negative = inhibition [11] 1.73% | Potency [12] | Potency [13] | Potency [14] | Potency [15] | Potency [16]
12.6%: max response [11, 19]

CCNc1ncc2nc(-c3ccc(Cl)cc3)c(=O)n(C[C@H]3CCCO3)c2n1
-16%: max response [11, 19]
inactive: Potency [1] > 11.4 µM | activity change, negative = inhibition [2] 25.5% | activity change, negative = inhibition [4] 4.01% | Potency [6] > 9.22 µM | Potency [7] > 46 µM | outcome [8] | Potency [17] | activity change, negative = inhibition [11] -12.7% | Potency [12] | Potency [13] | Potency [14] | Potency [15] | Potency [16]
active: Potency [3] 0.794 µM
-29.6%: max response [11, 20]
